# Test results taken from PubChem BioAssay.
# Active and inactive are the calls of the source.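 Rule for the calls, unless noted: active = fluorescence slope higher than the sample average by over 3 SD (cut at about -0.22 in these data, passing the limit was not always enough); inactive = the rest.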
# Key:
# [1] = inhibitors of TNFa-induced NFkB p65 translocation, primary screen, imaging, HUVEC, MLSMR starter and 10KST1 sets (AID 438;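 active = inhibition above 20% together with a positive visual image hit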;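 note: compound added about 3h40 before a 20 min TNFalpha stimulation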;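 for inhibition: signal is the nuclear over cytoplasmic p65 intensity ratio per well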); conditions: HUVEC TNFa-induced p65 nuclear translocation; cell count: measured here: nuclei count (cytotoxicity indicator), at 2.08 µM; inhibition: at 2 µM, stronger effect = higher value, 0% TNFa-plus-vehicle, 100% no-TNFa wells
# [2] = inhibitors of mutant huntingtin aggregation, primary screen, imaging, exon1htt(103Q)mCFP cells, high-content imaging (AID 483;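 active = visual image review flags a hit and inhibition of aggregation exceeds 20%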;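 note: compound exposure lasted 3 days before fixation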;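 for nuclei count: percent of the per-plate median nuclei count of sample wells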); conditions: exon1htt(103Q)mCFP cell line, aggregate imaging, at 2 µM; inhibition of aggregation: stronger effect = higher value; nuclei count: measured here: cell count, toxicity
# [3] = inhibitors of E-selectin induction by TNFa, primary screen, imaging, HUVEC, immunofluorescence, MLSMR starter and 10KST1 sets (AID 487;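 active = visually confirmed hit in the image check and inhibition above 20%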;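 for inhibition: signal is fraction of cell area covered by stained E-selectin grains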;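 for nuclei count: 100% = median nuclei count of all wells on the same plate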); conditions: HUVEC TNFalpha-induced E-selectin immunofluorescence imaging, at 2 µM; inhibition: stronger effect = higher value; nuclei count: measured here: cell number, toxicity
# [4] = molecular target: Voltage-gated potassium channel subunit beta-2 (Rattus norvegicus) (UniProt P62483); experiment: KvBeta enzyme negative modulators, primary screen, biochemical, NADPH fluorescence (AID 622); conditions: recombinant KvBeta, 4-cyanobenzaldehyde reduction, at 10 µM, stronger effect = higher value;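 note: slope of raw intensity against log time taken from 70 to 1610 s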
# Chain of Voltage-gated potassium channel subunit beta-2 (Rattus norvegicus) (P62483 whole entry, looked up): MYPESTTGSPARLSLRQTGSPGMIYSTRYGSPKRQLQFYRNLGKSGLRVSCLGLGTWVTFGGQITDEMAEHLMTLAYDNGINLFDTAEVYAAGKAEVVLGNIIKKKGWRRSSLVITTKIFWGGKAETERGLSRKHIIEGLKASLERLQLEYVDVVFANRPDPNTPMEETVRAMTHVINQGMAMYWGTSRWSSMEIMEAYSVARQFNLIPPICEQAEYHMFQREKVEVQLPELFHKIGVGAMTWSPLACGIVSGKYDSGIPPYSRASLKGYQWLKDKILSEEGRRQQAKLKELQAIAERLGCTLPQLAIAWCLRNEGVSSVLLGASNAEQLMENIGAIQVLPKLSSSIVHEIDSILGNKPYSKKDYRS
# [5] = molecular target: Voltage-gated potassium channel subunit beta-2 (Rattus norvegicus) (UniProt P62483); experiment: KvBeta positive modulators, primary screen, biochemical, NADPH fluorescence (AID 623;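 active = NADPH fluorescence slope more negative than the mean of all samples by about 3 SD, 99.7% confidence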;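 note: fluorescence intensity change per second fitted from 20 to 320 s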); conditions: Recombinant KvBeta, NADPH fluorescence decrease slope, 10 min; at 10 µM; stronger effect = lower value
# [6] = molecular target: Alpha-2C adrenergic receptor (Homo sapiens) (UniProt P18825); experiment: modulators of alpha2C/GIRK thallium flux, primary screen, cell-based, HEK293 alpha2C/GIRK1/2 (AID 624;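 active = fluorescence slope after compound addition differing from the mean of all screened samples at 99.7% confidence, in either direction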;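 note: slope of fluorescence ratio to pre-addition baseline per second over 15 to 24 s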); conditions: thallium flux BTC fluorescence, at 10 µM, actives lie on both sides
# Chain of Alpha-2C adrenergic receptor (Homo sapiens) (P18825 whole entry, looked up): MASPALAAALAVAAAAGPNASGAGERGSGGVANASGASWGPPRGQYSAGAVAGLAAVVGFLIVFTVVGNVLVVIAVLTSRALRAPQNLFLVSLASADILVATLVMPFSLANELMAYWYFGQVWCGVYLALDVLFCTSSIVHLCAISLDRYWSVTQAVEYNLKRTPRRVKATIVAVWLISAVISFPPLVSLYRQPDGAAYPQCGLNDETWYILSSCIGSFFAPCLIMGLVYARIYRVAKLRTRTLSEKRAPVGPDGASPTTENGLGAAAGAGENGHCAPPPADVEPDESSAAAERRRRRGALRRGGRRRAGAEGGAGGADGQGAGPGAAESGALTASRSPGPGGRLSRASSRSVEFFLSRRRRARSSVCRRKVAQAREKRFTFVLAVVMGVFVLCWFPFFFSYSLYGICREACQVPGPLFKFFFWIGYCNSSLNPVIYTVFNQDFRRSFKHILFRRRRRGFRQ
# [7] = inhibitors of Sendai virus-induced IRF3 signaling, primary screen, TLR/RLR signaling modifier project, cell-based, Sendai virus stimulus, luciferase, 10K MLSCN set (AID 602276;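 active = inhibition at or above 50% at 10 µM; inactive = inhibition below 50%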;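 note: firefly luciferase from ISG56 promoter only with Renilla not read in this screen; 0% = Sendai virus plus DMSO and 100% = medium plus DMSO without virus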); conditions: HEK293 RL24 IRF3 luciferase reporter, at 10 µM, stronger effect = higher value
# [8] = inhibitors of poly I:C-induced TLR3 signaling, primary screen, cell-based, poly I:C stimulus, luciferase, 10K MLSCN set (AID 602277;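 active = inhibition of the reporter signal at or above 50%; inactive = inhibition below 50%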); conditions: HEK293-TLR3 RL24 IRF3 luciferase reporter, at 10 µM, stronger effect = higher value
Compound,cell count [1],inhibition [1],inhibition of aggregation [2],nuclei count [2],inhibition [3],nuclei count [3],fluorescence slope [4],NADPH fluorescence slope [5],slope [6],inhibition [7],inhibition [8]
O=C(CSc1ncnc2nc[nH]c12)c1ccc(Cl)cc1,728,-12.4% (inactive),9.4% (inactive),101%,5.4% (inactive),95%,-0.5 (inactive),-1.4e-05 (inactive),0.00583 (inactive),-2.82% (inactive),-23.1% (inactive)
COc1ccc(N2C(=O)CC(N3CCN(c4ccccc4F)CC3)C2=O)cc1 (centres undefined),698,-8.7% (inactive),-1.9% (inactive),108%,32.2% (inactive),84.3%,-0.538 (inactive),-2.3e-05 (inactive),0.00511 (inactive),6.58% (inactive),10.1% (inactive)
Cc1cc(C(=O)NCCN2CCN(c3cccc(Cl)c3)CC2)n(-c2ccccc2)n1,647,5.5% (inactive),-25.2% (inactive),78.7%,-50.5% (inactive),108%,-0.531 (inactive),-2.8e-05 (inactive),0.00538 (inactive),16.7% (inactive),35% (inactive)
CCOCCCn1c(=NC(C)=O)c(C(=O)OCC)cc2c(=O)n3ccccc3nc21,473,-3.3% (inactive),2.4% (inactive),108%,-119% (inactive),129%,-0.114 (inactive),-3.8e-05 (inactive),0.00394 (inactive),-7.28% (inactive),-15% (inactive)
CC(C)C(C(=O)Nc1ccc2c(c1)OCCO2)N1C(=O)c2ccccc2C1=O (centres undefined),552,-4.3% (inactive),7% (inactive),104%,-63.7% (inactive),147%,-0.3 (inactive),1.8e-07 (inactive),0.00511 (inactive),2.16% (inactive),12.8% (inactive)
CCOC(=O)c1ccc(N2Cc3cc(C)c(C)cc3C2)cc1O,744,2.9% (inactive),6.2% (inactive),92.7%,-36.2% (inactive),119%,-0.457 (inactive),-1.3e-05 (inactive),0.00595 (inactive),-26.7% (inactive),-52.7% (inactive)
CCOC(=O)CC(=O)c1cc(OC)c(OC)c(OC)c1,640,-0.6% (inactive),-4.2% (inactive),105%,-56% (inactive),106%,-0.432 (inactive),-2.1e-05 (inactive),0.00534 (inactive),5.89% (inactive),12.4% (inactive)
c1ccc(-n2cnc3cc(NCc4ccccn4)ccc32)cc1,469,-5.7% (inactive),25.1% (inactive),102%,-28.1% (inactive),183%,-0.596 (inactive),-4.4e-05 (inactive),0.00529 (inactive),20.8% (inactive),-8.3% (inactive)
CCOc1cc(C2CC(=O)N3CN(C4CCCCC4)CSC3=C2C#N)ccc1O (centres undefined),818,2.3% (inactive),-24.4% (inactive),114%,-31.4% (inactive),110%,-0.607 (inactive),1.8e-05 (inactive),0.00576 (inactive),11.2% (inactive),19.8% (inactive)
CCOc1cc(NC(=O)c2ccco2)c(OCC)cc1NC(=O)CCC(=O)NCc1cccnc1,600,4.9% (inactive),2.6% (inactive),97.7%,16% (inactive),90.3%,-0.358 (inactive),1.7e-05 (inactive),0.00315 (inactive),9.41% (inactive),23.3% (inactive)
O=C1c2ccccc2C(=O)N1C/C=C/CN1C(=O)c2ccccc2C1=O,480,7.4% (inactive),0.3% (inactive),107%,-12.9% (inactive),113%,-0.331 (inactive),-1.5e-05 (inactive),0.007 (inactive),23.3% (inactive),18.7% (inactive)
Cc1ccccc1N1C(N)=NC(N)=NC1(C)C,635,-9.8% (inactive),0.5% (inactive),103%,-6.8% (inactive),110%,-0.584 (inactive),-1.3e-05 (inactive),0.00605 (inactive),4.23% (inactive),5.9% (inactive)
CC(C)C(=O)Nc1ccc2c(c1)nc1n2CCSC1,378,-2.5% (inactive),-0.8% (inactive),113%,-3.7% (inactive),109%,-0.361 (inactive),1.9e-05 (inactive),0.00311 (inactive),-12.7% (inactive),-20.2% (inactive)
COCCOC(=O)c1[nH]c2c(c1C)C(=O)CC(c1ccc(N(C)C)cc1)C2 (centres undefined),342,-4.6% (inactive),-19% (inactive),105%,21.3% (inactive),83.3%,-0.534 (inactive),1.4e-05 (inactive),0.00456 (inactive),-15.6% (inactive),-26.9% (inactive)
